11 compounds from PubChem BioAssay (Tox21) can be followed below.

Results filed as inconclusive are left out. Calls of active or inactive are those of the source. Unless noted, calls follow the shape of the dose curve; as a rule, active = well fitted curve in the direction sought with a large enough effect in the repeat runs; inconclusive = weak or mixed curves; inactive = no such curve, though single readings can be large; an effect the other way counts as inactive or inconclusive.

Test [1] can be described thus: qHTS assay to identify small molecule agonists of the RXR signaling pathway - cell viability counter screen (AID 1159529).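 Also: HEK 293T cells carrying an RXR-alpha UAS beta-lactamase reporter; series mostly up to about 77 µM; nearly all actives have a fitted effect of over 50% in size.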 Put shortly: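 In this parallel viability measure, GeneBLAzer RXR-alpha HEK 293T cells (2% charcoal-stripped FBS) were given a 5 hr preincubation, treated with compounds 16 hr at 37 C, and read by CellTiter-Glo luminescence.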
In general terms: In qHTS, concentration-response curves come from the screen itself.

A short description of test [2]: qHTS assay to identify small molecule antagonists of the retinoid acid receptor (RAR) signaling pathway - cell viability counter screen (AID 1159551). Also: nearly all actives have a fitted effect of over 35% in size. Put shortly:
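C3RL4 RARE-luciferase line; cpds + retinol 1 uM final, 6 h, 37 C/5% CO2; CellTiter-Glo ATP luminescence, 30 min RT.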

In test [3] the target is Luciferin 4-monooxygenase (Photinus pyralis) (UniProt P08659). Description: qHTS assay to identify small molecule inhibitors of firefly luciferase (AID 1224835). Also: series mostly up to about 120 µM; nearly all actives have a fitted effect of over 25% in size. In short, it runs like this:
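Quantitative HTS format; KM concentrations of both substrates. Purified P. pyralis FLuc activity quantified from luminescence images.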

A short description of test [4]: qHTS assay to identify small molecule agonists of the constitutive androstane receptor (CAR) signaling pathway - cell viability counter screen (AID 1224836). Also: series mostly up to about 92 µM; nearly all actives have a fitted effect of over 45% in size. In short, it runs like this:
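Using CellTiter-Fluor, viability of HepG2 cells harbouring hCAR and CYP2B6-2.2kb was measured following 23 h incubation with a 15-concentration compound series plus PK11195 (0.75 uM final).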

Test [5] can be described thus: qHTS assay to identify small molecule antagonists of the constitutive androstane receptor (CAR) signaling pathway - cell viability counter screen (AID 1224837). Also: series mostly up to about 92 µM; nearly all actives have a fitted effect of over 45% in size. Put shortly: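 Read-out: CellTiter-Fluor fluorescence after 23 hr at 37 C/5% CO2. Cells: HepG2 double-stable for hCAR and CYP2B6-2.2kb. Compounds tested at 15 concentrations in the presence of CITCO, final concentration 50 nM.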

Test [6] addresses Nuclear receptor subfamily 1 group I member 3 (Homo sapiens) (UniProt Q14994). Description: qHTS assay to identify small molecule antagonists of the constitutive androstane receptor (CAR) signaling pathway (AID 1224838).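 Also: HepG2 cells stably expressing hCAR with CYP2B6 luciferase reporter stimulated by CITCO; nearly all actives have a fitted effect of over 40% in size.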 Put shortly:
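Read-out: ONE-Glo luciferase luminescence after 30 min at room temperature. HepG2-CYP2B6-hCAR double-stable cells, compounds in 15-point titration plus 50 nM CITCO final, 24 h at 37 C/5% CO2.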

Test [7] in a line: qHTS assay to identify small molecule antagonists of the estrogen related receptor signaling pathway with the pleiotropic PPARgamma coactivator (PGC) from Tox21 10K library - cell viability counter screen (AID 1224840; active = well fitted cell-killing curve with a large enough effect in the repeat runs, not every such curve was filed as active; also: nearly all actives have a fitted effect of over 40% in size). Put shortly: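 Fluorescence read-out of CellTiter-Fluor viability reagent, added after cells had been exposed to compound in DMSO for 17.5 h at 37 C; 30 min development at 37 C/5% CO2. Cells: PGC/ERR line, 2,000/well.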

For test [8], the target named is Thyrotropin receptor (Homo sapiens) (UniProt P16473). Description: qHTS assay to identify small molecule agonists of the thyroid stimulating hormone receptor (TSHR) signaling pathway (AID 1224843; calls by dose curve; also: nearly all actives have a fitted effect of over 45% in size). Put shortly:
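Compounds are titrated over 15 concentrations, in triplicate, onto TSHR-HEK293 cells seeded at 800/well. Plates sit 30 min at room temperature before cAMP-d2 and anti-cAMP cryptate are added; signal is read after a further hour.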

Test [9] in a line: qHTS assay to identify small molecule agonists of the retinoic acid receptor (RAR) signaling pathway (AID 1159553). Put shortly: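 RARE-luc C3RL4 cells; overnight attachment 37 C/5% CO2; compound (DMSO) 6 hr; luciferase reagent, 30 min RT; luminescence read-out.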
The nature of test [10]: qHTS assay to identify small molecule antagonists of the estrogen related receptor (ERR) signaling pathway from Tox21 library - cell viability counter screen (AID 1224834). Also: nearly all actives have a fitted effect of over 30% in size. Put shortly:
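Multiplexed viability counter screen in ERR cells: 17.5 h compound exposure at 37 C, CellTiter-Fluor added, 30 min at 37 C/5% CO2, fluorescence read.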

Test [11] addresses Nuclear receptor subfamily 1 group I member 3 (Homo sapiens) (UniProt Q14994). Description: qHTS assay to identify small molecule agonists of the constitutive androstane receptor (CAR) signaling pathway (AID 1224839). Also: nearly all actives have a fitted effect of over 15% in size. Also: potency is read from the fitted curve at half-maximal effect. Put shortly:
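Double-stable HepG2 cells (hCAR, CYP2B6-2.2kb) seeded 4 h before compound addition. Exposure 24 h with 0.75 uM PK11195 final. Luciferase detected by ONE-Glo.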

Test [12] can be described thus: qHTS assay to identify small molecule antagonists of the estrogen related receptor signaling pathway with the pleiotropic PPARgamma coactivator (PGC) from Tox21 10K library (AID 1224841; call rule not given here; also: series mostly up to about 92 µM; actives are mostly falling curves and most rising ones were filed inactive; nearly all actives have a fitted effect of over 50% in size). In short, it runs like this:
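Luminescence read-out (One-Glo luciferase reagent, 30 min at room temperature) from PGC/ERR cells exposed to DMSO-dissolved test compounds for 18 h at 37 C; cells, 2,000 per well, had been preincubated 6 h before compound transfer.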

Test [13] is described as follows: qHTS assay to identify small molecule agonists of the estrogen related receptor signaling pathway with the pleiotropic PPARgamma coactivator (PGC) from Tox21 10K library (AID 1224842). Also: nearly all actives have a fitted effect of over 15% in size. In short, it runs like this: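 PGC/ERR reporter cells (NTP line) were seeded 2,000 per well, rested 6 h at 37 C/5% CO2, then pin-dosed with compounds in DMSO for 18 h at 37 C; luciferase read by One-Glo luminescence after 30 min at room temperature.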

Test [14] in a line: qHTS assay to identify small molecule antagonists of the estrogen related receptor (ERR) signaling pathway - cell viability counter screen (AID 1224818). Also: series mostly up to about 46 µM. Put shortly: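 Fluorescence from CellTiter-Fluor, read 30 min after reagent addition at 37 C, measured viability of ERR cells exposed to compounds for 17.5 h. Cells had settled 6 h before dosing.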
Test [15] is described as follows: qHTS assay to identify small molecule antagonists of the estrogen related receptor (ERR) signaling pathway (AID 1224819; also: series mostly up to about 46 µM; nearly all actives have a fitted effect of over 50% in size). Put shortly: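 Luminescence readout (One-Glo, 30 min, RT) of ERR cell line after 18 h compound exposure at 37 C; cells seeded 2,000/well, pre-incubated 6 h, compounds pinned from DMSO stocks.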
Test [16] is described as follows: qHTS assay to identify small molecule agonists of the estrogen related receptor (ERR) signaling pathway (AID 1224820). In short, it runs like this: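 After 6 h plating (2,000 cells/well) and 18 h compound treatment at 37 C, ERR cells were lysed with One-Glo and luminescence read after 30 min at room temperature.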
Test [17] has as its system estrogen-related receptor alpha (ERRalpha) with PGC-1alpha coactivator, human. Description: qHTS assay to identify small molecule antagonists of the estrogen related receptor signaling pathway with the pleiotropic PPARgamma coactivator (PGC) (AID 1224821; calls by dose curve;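 also: series mostly up to about 46 µM; lower luminescence signal means antagonism of PGC/ERR signalling; nearly all actives have a fitted effect of over 50% in size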). In short, it runs like this: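 Luminescence from One-Glo luciferase reagent (30 min, room temperature) measured after 18 h compound treatment at 37 °C. Cells carry the PGC/ERR reporter and were seeded 6 h prior to dosing.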

Test [18] is described as follows: qHTS assay to identify small molecule antagonists of the estrogen related receptor signaling pathway with the pleiotropic PPARgamma coactivator (PGC) cell viability counter screen (AID 1224822; also: series mostly up to about 46 µM). In short, it runs like this:
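Fluorescence read-out of CellTiter-Fluor after 30 min at 37 C; PGC/ERR cells, 2,000 per well, had been exposed to DMSO-dissolved compounds for 17.5 h following a 6 h pre-incubation.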

Test [19] in a line: qHTS assay to identify small molecule agonists of the estrogen related receptor signaling pathway with the pleiotropic PPARgamma coactivator (PGC) (AID 1224823). In short, it runs like this: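 Luminescence from One-Glo reagent (30 min, room temperature) was read after 18 h compound treatment at 37 C of PGC/ERR cells plated 6 h beforehand; compounds delivered in DMSO by pin tool.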

Chain of Nuclear receptor subfamily 1 group I member 3 (Homo sapiens) (Q14994 whole entry, looked up): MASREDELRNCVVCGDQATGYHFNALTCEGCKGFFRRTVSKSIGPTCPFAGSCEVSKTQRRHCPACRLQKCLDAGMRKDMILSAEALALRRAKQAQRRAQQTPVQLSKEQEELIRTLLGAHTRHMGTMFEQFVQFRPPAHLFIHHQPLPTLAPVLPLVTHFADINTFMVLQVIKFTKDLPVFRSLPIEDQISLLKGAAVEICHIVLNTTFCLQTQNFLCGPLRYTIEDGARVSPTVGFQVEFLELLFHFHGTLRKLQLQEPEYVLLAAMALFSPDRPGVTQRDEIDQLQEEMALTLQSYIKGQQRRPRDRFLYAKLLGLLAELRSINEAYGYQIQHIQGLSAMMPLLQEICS
Chain of Thyrotropin receptor (Homo sapiens) (P16473 whole entry, looked up): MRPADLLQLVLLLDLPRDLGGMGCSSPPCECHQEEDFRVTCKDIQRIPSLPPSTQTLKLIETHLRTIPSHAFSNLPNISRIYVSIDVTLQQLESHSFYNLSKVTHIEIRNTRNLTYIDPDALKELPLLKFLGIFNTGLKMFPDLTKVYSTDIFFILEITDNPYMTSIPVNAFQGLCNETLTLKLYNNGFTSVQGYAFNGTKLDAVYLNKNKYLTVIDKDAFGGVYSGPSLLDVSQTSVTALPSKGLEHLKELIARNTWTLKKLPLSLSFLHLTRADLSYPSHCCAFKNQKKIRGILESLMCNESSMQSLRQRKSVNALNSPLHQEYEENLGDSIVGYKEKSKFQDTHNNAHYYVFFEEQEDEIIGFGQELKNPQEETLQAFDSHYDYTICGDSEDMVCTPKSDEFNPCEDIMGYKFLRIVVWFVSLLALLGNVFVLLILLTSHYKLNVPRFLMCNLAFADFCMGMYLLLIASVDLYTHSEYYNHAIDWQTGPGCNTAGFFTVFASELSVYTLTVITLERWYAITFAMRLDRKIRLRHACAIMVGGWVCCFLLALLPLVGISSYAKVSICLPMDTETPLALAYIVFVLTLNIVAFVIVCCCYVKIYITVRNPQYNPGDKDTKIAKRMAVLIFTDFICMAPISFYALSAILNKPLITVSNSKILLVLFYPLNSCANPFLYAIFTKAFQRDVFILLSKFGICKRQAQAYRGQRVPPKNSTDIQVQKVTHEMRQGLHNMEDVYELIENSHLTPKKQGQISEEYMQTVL
Chain of Luciferin 4-monooxygenase (Photinus pyralis) (P08659 whole entry, looked up): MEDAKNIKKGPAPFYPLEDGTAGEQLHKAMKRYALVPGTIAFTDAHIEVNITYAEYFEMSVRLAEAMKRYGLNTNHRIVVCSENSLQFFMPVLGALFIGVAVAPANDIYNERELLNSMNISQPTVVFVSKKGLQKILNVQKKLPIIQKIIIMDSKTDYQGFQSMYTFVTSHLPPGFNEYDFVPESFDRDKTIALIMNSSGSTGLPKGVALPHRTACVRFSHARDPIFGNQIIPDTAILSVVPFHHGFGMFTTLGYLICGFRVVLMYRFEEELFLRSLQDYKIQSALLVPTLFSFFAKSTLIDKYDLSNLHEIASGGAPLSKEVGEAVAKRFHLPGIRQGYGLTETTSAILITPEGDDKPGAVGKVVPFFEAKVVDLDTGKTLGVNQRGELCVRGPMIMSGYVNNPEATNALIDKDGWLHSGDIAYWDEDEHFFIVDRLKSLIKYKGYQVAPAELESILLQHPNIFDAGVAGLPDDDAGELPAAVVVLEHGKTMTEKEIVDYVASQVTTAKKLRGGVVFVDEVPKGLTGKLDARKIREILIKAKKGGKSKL

Consider `CC1(C)[C@H]2CC[C@]1(C)[C@H](O)C2`, for which the Potency result in test [1], in test [2], in [3], in test [4], in test [5] and in [6] was “inactive” throughout. Further, the Potency result in test [7] and in test [8] was “inactive” each time.
Consider `O=C(O)C1CCC(C(=O)O)CC1` (stereo not given), for which the Potency entry in [1], in [2], in test [9], in test [10], in [3] and in test [4] was “inactive” in each case. For the same compound, the Potency entry in test [5], in test [11], in test [7], in test [12] and in test [13] was “inactive” in each case.
For the compound `OC(CCN1CCCCC1)(c1ccccc1)C1CCCCC1` (stereo not given), the Potency entry in test [1], in test [2], in test [10], in test [3], in test [4] and in test [11] was “inactive” each time. In addition, the Potency entry in [7], in test [12] and in test [13] was “inactive” each time. In addition, the outcome in [14], in test [15], in test [16], in [17], in test [18] and in test [19] was inactive.
On to `CC(=O)[C@@]1(O)CC[C@H]2[C@@H]3C[C@H](C)C4=CC(=O)CC[C@]4(C)[C@H]3CC[C@@]21C`, for which the Potency entry in test [1], in test [2], in [10], in test [3], in test [4] and in test [5] was “inactive” in each case. Further, the Potency entry in [6], in test [7], in test [13] and in test [8] was “inactive” in each case. The Potency in [11] was 21.1 µM (active).
Consider `CCCCOC(=O)c1ccccc1C(=O)OCC(CC)CCCC` (stereo not given), for which the Potency entry in [1], in test [2], in test [10], in [3], in [4] and in [5] was “inactive” in each case. The Potency entry in [6], in [11] and in [8] was “inactive” in each case.
For the compound `Cc1ccccc1N=Nc1ccc(N=Nc2c(O)ccc3ccccc23)c(C)c1`, the Potency entry in test [1], in [2], in test [10], in test [4], in test [5] and in test [6] was “inactive” throughout. The Potency entry in [7], in [12], in test [13] and in [8] was “inactive” each time.
Take `CN1CCC[C@@H]1c1cccnc1`: the Potency result in test [1], in test [2], in [10], in [3], in [4] and in test [5] was “inactive” throughout. Besides, the Potency result in test [6] and in test [7] was “inactive” throughout.
As for `CCCCCCCCCC=O`, the Potency result in test [1], in test [2], in test [10], in test [3], in test [4] and in [5] was “inactive” throughout. In addition, the Potency entry in [7] and in test [8] was “inactive” throughout.
Take `O=S1(=O)N=C(O)c2ccccc21`: the Potency result in test [1], in [2], in test [9], in test [10], in test [4] and in [5] was “inactive” each time. Moreover, the Potency entry in [7] and in test [8] was “inactive” in each case.
Regarding `O=C(O)COC(=O)Cc1ccccc1Nc1c(Cl)cccc1Cl`, the Potency entry in [1], in test [2], in test [9], in test [10], in [3] and in test [4] was “inactive” each time. Moreover, the Potency result in test [12], in [13] and in test [8] was “inactive” each time.
As for `Nc1nc(N)c(-c2ccccc2)s1`, the Potency entry in test [1], in [2], in [10], in test [3], in test [5] and in test [7] was “inactive” in each case. Also, the Potency result in [12] and in [13] was “inactive” throughout.
